PubChem BioAssay AID628 (Vanderbilt High Throughput Screening Facility, 2007)
Screen size: about 64,000 compounds; about 2,200 (3.4%) were called active.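 The calls were made as follows: active = calcium fluorescence response, raw or row-and-column corrected B-score, differing from the plate sample mean either way at a set confidence level, mostly lower; inactive = the rest.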 For the sample, actives were picked, then their nearest neighbours and some compounds at random.

Biological target: Muscarinic acetylcholine receptor M1 (Rattus norvegicus) (UniProt P08482)
Sequence (P08482 whole entry, looked up): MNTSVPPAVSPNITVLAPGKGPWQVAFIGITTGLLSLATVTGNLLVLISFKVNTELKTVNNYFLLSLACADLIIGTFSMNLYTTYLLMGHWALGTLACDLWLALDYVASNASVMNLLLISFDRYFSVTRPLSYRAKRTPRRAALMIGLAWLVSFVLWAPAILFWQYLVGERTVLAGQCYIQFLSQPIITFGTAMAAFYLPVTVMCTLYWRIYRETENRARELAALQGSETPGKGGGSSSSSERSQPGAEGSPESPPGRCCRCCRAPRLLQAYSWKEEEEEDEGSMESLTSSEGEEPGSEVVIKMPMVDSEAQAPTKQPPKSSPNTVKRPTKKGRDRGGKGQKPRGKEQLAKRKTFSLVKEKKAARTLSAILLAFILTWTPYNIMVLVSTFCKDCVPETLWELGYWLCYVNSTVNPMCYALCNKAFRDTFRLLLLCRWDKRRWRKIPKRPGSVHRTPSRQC
Experiment: antagonists of rat M1 muscarinic receptor (AID 628)
Settings: CHO-M1 cells, Fluo-4 calcium, ACh EC80 antagonist mode; at 10 µM; stronger effect = lower value

| SMILES | B-score |
| --- | --- |
| CCOC(=O)c1cccc(NC(=O)CN(c2ccc(C)cc2)S(=O)(=O)c2c(C)noc2C)c1 | -0.345 (inactive) |
| O=C(CN(c1ccc2c(c1)OCCO2)S(=O)(=O)c1ccccc1)Nc1ccc2c(c1)OCO2 | 0.461 (inactive) |
| CCOC(=O)c1c(NC(=O)c2ccc(Br)o2)sc2c1CCCC2 | 0.689 (inactive) |
| COc1cc(OC)c(NC(=O)c2ccc(Br)o2)cc1Cl | 0.263 (inactive) |
| CCOC(=O)c1c(C)n(C)c2ccc(OC)c(NC(=O)CN3CCC4(CC3)OCCO4)c12 | -0.00466 (inactive) |
| Cc1cc(NCc2ccco2)n2c(nc3ccccc32)c1C#N | 0.838 (inactive) |
| COc1cc(C2C(C#N)=C(C)NC3=C2C(=O)CC(C)(C)C3)ccc1O (stereo unspecified) | 0.109 (inactive) |
| CCOC(=O)c1cccc(NC(=O)C2CCCN(S(=O)(=O)c3cnc[nH]3)C2)c1 (stereo unspecified) | 0.994 (inactive) |
| Cc1cccn2c(=O)c3cc(C#N)c(=NC(=O)c4cccnc4)n(CC4CCCO4)c3nc12 (stereo unspecified) | -1.9 (active) |
| O=c1c2c(nc3n1CCCCC3)sc1c(O)cccc12 | -0.992 (inactive) |
| Cn1c(=O)c2c(nc(Br)n2CCSc2nc3ccccc3o2)n(C)c1=O | 0.536 (inactive) |
| Cc1ccsc1C(=O)OCC(=O)c1cc(C)n(CC2CCCO2)c1C (stereo unspecified) | -0.425 (inactive) |
| CC1CN(Cc2nc3c(c(=O)n(C)c(=O)n3C)n2Cc2cccc(Cl)c2)CC(C)O1 (stereo unspecified) | 1.23 (inactive) |
| Cc1cccc2cc(CN(Cc3cccs3)C(c3nnnn3C3CCCC3)C(C)C)c(=O)[nH]c12 (stereo unspecified) | 0.279 (inactive) |
| Oc1ccc(Cl)cc1/C=N/c1nc2ccccc2[nH]1 | 0.265 (inactive) |
| CC(C)(C)c1cc(CN2CCN(CCC#N)CC2)cc(C(C)(C)C)c1O | -3.57 (active) |
| COc1cc(OC)c(C(=O)NC2CC(C)(C)NC(C)(C)C2)cc1OC | -2.14 (active) |
| CCOc1cccc(-c2nn3c(-c4ccccn4)nnc3s2)c1 | -0.924 (inactive) |
| COc1ccccc1NC(=O)C1=C(C)Nc2nnnn2C1c1cccc(Br)c1 (stereo unspecified) | 0.285 (inactive) |
| COc1ccc(-c2noc(COc3ccc(Cl)c(C)c3)n2)cc1 | -0.385 (inactive) |
| C=CCn1c(=N)n(CC(O)COc2ccc(OC)cc2)c2ccccc21 (stereo unspecified) | 0.0139 (inactive) |

| SMILES | B-score |
| --- | --- |
| Cn1cccc1C(=O)NC(=O)COC(=O)Cc1coc2ccc3ccccc3c12 | -0.0274 (inactive) |
| O=C(CCCN1C(=O)CSc2ncccc21)N1CCN(c2cccc(C(F)(F)F)c2)CC1 | -3.46 (active) |
| O=C(CSc1nc2ccccc2o1)N1CCN(c2ccc(Cl)cc2)CC1 | -0.0538 (inactive) |
| O=S(=O)(c1ccc2ccccc2c1)N1CCN(S(=O)(=O)N2CCOCC2)CC1 | 1.15 (inactive) |
| Cc1nc2ccccc2c2oc(C(=O)NCC3CCCO3)cc12 (stereo unspecified) | 0.0181 (inactive) |
| O=C(C(NS(=O)(=O)c1cccc2nsnc12)c1ccccc1)N1CCN(c2ccccn2)CC1 (stereo unspecified) | -4.43 (active) |
| CCOC(=O)N1CCN(C(=O)C2CC(c3ccc(F)cc3)=NO2)CC1 (stereo unspecified) | 1.56 (inactive) |
| N#Cc1c2c(c(N3CCN(CCO)CC3)n3c1nc1ccccc13)CCCC2 | -0.206 (inactive) |
| CC(C)Oc1ccc(C(=O)Nc2cc(=O)n(C)c(=O)n2C)cc1 | -0.0919 (inactive) |
| CN(C)S(=O)(=O)c1ccc(Oc2ccc(S(=O)(=O)N(C)C)cc2)cc1 | -0.154 (inactive) |
| Cc1c(C)c2cc3c4c(oc3c(C)c2oc1=O)CCCC4 | -2.52 (active) |
| COc1cccc(-c2cc3nc4c(c(N5CCC6(CC5)OCCO6)n3n2)CCCC4)c1 | -0.0679 (inactive) |
| O=S(=O)(O)c1nc2ccccc2n1Cc1ccc(Cl)cc1Cl | 0.452 (inactive) |
| c1ccc(CCN2CN=C(Nc3nc4ccccc4o3)NC2)cc1 | 0.0039 (inactive) |
| O=C(CN1CCOCC1)Nc1c2c(nc3c1CCC3)CCC2 | -0.251 (inactive) |
| CCOC(=O)Cn1c2c(c(-c3ccccc3OC)cc1=O)CCCC2 | -0.0571 (inactive) |
| COC(=O)c1c(NC(=O)CCN2CCOCC2)sc2c1CCCC2 | 0.415 (inactive) |
| Cc1ccc(-n2ncc3c(N4CCN(c5ccc(F)cc5)CC4)ncnc32)c(C)c1 | -0.0379 (inactive) |
| CCOC(=O)CSc1nnc(NC(=O)c2cccc(S(=O)(=O)N3CCCCC3)c2)s1 | -1.2 (inactive) |
| CC(=C1C(=O)c2ccccc2C1=O)N1CCN(c2ccccn2)CC1 | 0.0748 (inactive) |
| CCOC(=O)C1CCN(C(=O)C2CCN(S(=O)(=O)c3c(C)noc3C)CC2)CC1 | 0.0324 (inactive) |

| SMILES | B-score |
| --- | --- |
| Cc1ccc(S(=O)(=O)Cn2nnnc2CN2CCN(Cc3ccc4c(c3)OCO4)CC2)cc1 | -0.838 (inactive) |
| CCOC(=O)CSc1nc2sc3c(c2c(=O)[nH]1)CC(C)(C)OC3 | 1.04 (inactive) |
| O=C(NCCCCO)C(F)(F)C(F)(F)C(F)(F)C(=O)NCCCCO | 0.234 (inactive) |
| CC(=O)c1c(N2CCOCC2)nc(=S)n(-c2cc(C)ccc2C)c1C | -0.429 (inactive) |
| O=C(CSc1nnnn1-c1ccc2c(c1)CCC2)Nc1ccc2c(c1)OCCO2 | -1.02 (inactive) |
| CC(=O)CSc1nnc(CSc2ncccn2)n1C1CCCCC1 | 0.586 (inactive) |
| COc1ccc(C2C(C#N)=C(N)Oc3cc(N)ccc32)cc1OC (stereo unspecified) | 0.645 (inactive) |
| CC(C)(C)n1nnnc1C(c1cccs1)N(Cc1cccnc1)CC1CCCO1 (stereo unspecified) | -5.58 (active) |
| O=C(O)c1ccc(NS(=O)(=O)c2cccc3nsnc23)cc1 | 1.18 (inactive) |
| CCn1c(=N)n(CC(=O)c2cccc(OC)c2)c2ccccc21 | -6.64 (active) |
| CN1CCN(c2ccc(NC(=O)COc3ccc(Cl)cc3Cl)cc2)CC1 | -3.05 (active) |
| O=C(OCc1ccccc1F)c1ccc2c(c1)OCCO2 | 0.0701 (inactive) |
| CCOC(=O)C(CC)Sc1ncnc2c1nnn2-c1ccc(F)cc1 (stereo unspecified) | 0.284 (inactive) |
| CC(C)(C)OC(=O)c1c(N)n(CCCN2CCCC2=O)c2nc3ccccc3nc12 | -1.12 (inactive) |
| O=C(Nc1cccnc1)c1noc2c1CCCCC2 | 2.01 (active) |
| CN(C)CCSc1nc(N)c2c3c(sc2n1)COC(C)(C)C3 | 0.0678 (inactive) |
| CCOC(=O)C1CCN(c2ncnc3c2oc2ccc(Br)cc23)CC1 | 1.09 (inactive) |
| CCOC(=O)N1CCN(C(=O)C2CCN(c3ncnc4c3sc3cccc(F)c34)CC2)CC1 | -6.68 (active) |
| CCOC(=O)C1=C(CC)Nc2ccccc2N=C1NC(=O)c1cccc(S(=O)(=O)N2CCCC2)c1 | -3.22 (active) |
